Our source for the activation, outcome and potentiation values is PubChem BioAssay.

In test [1] the test system is TRPC4 beta (transient receptor potential cation channel C4), mouse. Briefly: TRPC4 cation channel opening, retest – cell-based, Fluo4 calcium, HEK293 TRPC4beta/mu-opioid, duplicates, 10 µM, confirmation (AID 2426;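 active means fluorescence ratio normalized to control raised more than 50% in primary screen plus both repeat runs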;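 on activation: percent rise of integrated ratio over buffer wells lacking compound which define 0%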). The note with it: Fluo4 calcium fluorescence, at 10 µM; hits give high values.
For test [2], the system named is transient receptor potential cation channel C4 beta (TRPC4), mouse. Briefly: TRPC4 cation channel opening, second retest – cell-based, second round, Fluo4, HEK293 TRPC4beta/mu-opioid, 1 µM, confirmation (AID 2461;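 active means primary screen active and over 50% activation in each of two duplicate runs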;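 on activation: 0% = wells without test compound as baseline of integrated fluorescence ratio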). The note with it: Fluo4 calcium fluorescence, at 1 µM; hits give high values.
Test [3] concerns TRPC4 (transient receptor potential cation channel C4 beta), mouse. The experiment in a line: potentiation of DAMGO EC20 TRPC4 response – cell-based, second round, Fluo-4, HEK293 TRPC4beta/mu-opioid, 1 µM, confirmation (AID 2554;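 active means primary screen hit whose fluorescence ratio, in both repeats, exceeds the weak agonist control mean by 3 SD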). The note with it: DAMGO EC20, Fluo-4 calcium flux, at 1 µM; hits give high values.
Test [4] has as its system TRPC4 beta (transient receptor potential cation channel C4), mouse. Briefly: potentiation of DAMGO EC20 TRPC4 response – cell-based, Fluo-4, HEK293 TRPC4beta/mu-opioid, confirmation (AID 2555;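 active means primary screen hit whose calcium fluorescence ratio, in both repeats, exceeds the weak agonist control mean by 3 SD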). The note with it: DAMGO EC20, Fluo-4 calcium flux, at 10 µM; hits give high values.
Test [5] addresses Short transient receptor potential channel 4 (Mus musculus) (UniProt Q9QUQ5). Briefly: blockers of DAMGO-evoked TRPC4 calcium flux – cell-based, Fluo4, HEK293 TRPC4beta/mu-opioid, confirmation (AID 2636;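 active means calcium signal cut by more than 3 SD below the full-agonist control yet still positive, in both repeats and the earlier primary screen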). To be noted: at 10 µM; hits give high values.
Test [6] has the same target. Briefly: blockers of DAMGO-evoked TRPC4 calcium flux – cell-based, second round, Fluo4, HEK293 TRPC4beta/mu-opioid, 1 µM, confirmation (AID 2637;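 active means calcium signal ratio cut to more than 3 SD under the fully stimulated control mean yet still positive, in both repeats and the primary screen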). To be noted: at 1 µM; hits give high values.
The target is the same in test [7]. The experiment in a line: potentiation of DAMGO-evoked TRPC4 calcium signal – cell-based, HEK293 TRPC4/mu-opioid, Fluo-4 calcium, EC20 DAMGO, dose response (AID 434941;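 active means earlier screen potentiator hit that boosts the TRPC4 ion channel at some dose, with a dose response; inactive means no potentiation, no dose response, or not a prior hit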;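 further: calcium entry triggered by an EC20 dose of DAMGO at the co-expressed mu-opioid receptor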).
For test [8] the target is unchanged. The experiment in a line: block of DAMGO-driven TRPC4 calcium entry – cell-based, HEK293 TRPC4/mu-opioid, Fluo-4 calcium, dose response (AID 434942;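 active means primary screen inhibitor hit that blocks the TRPC4 channel at some tested dose, yielding a dose curve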).
Test [9] has as its target Short transient receptor potential channel 6 (Mus musculus) (UniProt Q61143). Briefly: TRPC6 blockade by TRPC4 inhibitor hits – cell-based, HEK293, membrane potential dye, duplicate, selectivity assay for TRPC4 inhibitor project, confirmation (AID 434948;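 active means active in primary screen and both duplicates, each dropping signal beyond three positive-control SD with fluorescence still positive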). To be noted: HEK293 TRPC6, membrane potential dye fluorescence, at 10 µM, stimulated with maximal-effect acetylcholine; hits give high values.

Test [10] has the same target. The experiment in a line: TRPC6 opening by TRPC4 activator hits – cell-based, HEK293, membrane potential dye, duplicate, selectivity assay for TRPC4 activator project, confirmation (AID 434950;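 active means membrane potential signal rise above negative control mean plus 3 SD in both duplicates, also active in the earlier TRPC4 screen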;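 on activation: 0% = buffer only wells and 100% = acetylcholine maximal-effect wells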). The note with it: HEK293 TRPC6, membrane potential fluorescence, at 10 µM; activation: hits give high values; outcome: activation.
For test [11] the target is unchanged. Briefly: positive modulators of mouse TRPC6 channel – HEK293 cells, membrane potential dye, duplicate, selectivity assay for TRPC4 potentiator project, confirmation (AID 434952;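 active means compound raising the membrane signal above positive-control mean plus 3 SD in both repeats, and a primary screen hit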). The note with it: HEK293 TRPC6, membrane potential dye fluorescence, at 10 µM, maximal acetylcholine added after compound; hits give high values.
The target in test [12] is Short transient receptor potential channel 4 (Mus musculus) (UniProt Q9QUQ5). The experiment in a line: calcium flux activators in TRPC4/5HT1a cells, counter-screen for TRPC4 activator project, cell-based, second counter screen, HEK293 TRPC4/5HT1a, Fluo-4 (AID 434977;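 active means calcium signal rise above buffer-control mean plus 5 SD in both duplicates, and also a hit in the primary screen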;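 on activation: plate controls were assay buffer for no effect and maximal serotonin response for full effect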). To be noted: Fluo-4 calcium flux, at 10 µM; hits give high values. (In general: A change in cytosolic calcium serves as a functional read-out for many receptors and channels.)

Test [13] can be described thus: serotonin-gated TRPC4 signal block – cell-based, second counter screen, HEK293 TRPC4/5HT1a, Fluo-4, counter-screen for TRPC4 inhibitor project, confirmation (AID 434978;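 active means primary screen active whose calcium signal fell more than 3 SD beyond the full-serotonin control mean in both duplicate plates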;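 further: serotonin given first at submaximal then at maximal dose after compound preincubation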). To be noted: Fluo-4 calcium flux, at 10 µM, serotonin added to trigger calcium flux; hits give high values. In general terms: Counterscreens check selectivity or assay interference.
Test [14] relates to TRPC4 (mouse), co-expressed with 5HT1a in HEK293. The experiment in a line: enhancement of serotonin-evoked TRPC4 response – cell-based, second counter screen, HEK293 TRPC4/5HT1a, Fluo-4, counter-screen for TRPC4 potentiator project, confirmation (AID 434979). To be noted: Fluo-4 calcium flux, at 10 µM, serotonin added at its EC20 dose; hits give high values.
Test [15] can be described thus: nonspecific calcium rise without TRPC4 – cell-based, HEK293 mu-opioid receptor line, counter-screen for TRPC4 activator project, confirmation (AID 449723;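 active means hit in primary screen, with calcium signal over 5 SD above buffer well mean in both duplicates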;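 further: counter screen cells carry the mu-opioid receptor alone and lack TRPC4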). The note with it: HEK293 mu-opioid cells, Fluo-4 calcium fluorescence, at 10 µM; hits give high values.
The nature of test [16]: nonspecific potentiation of DAMGO calcium response – cell-based, HEK293 mu-opioid receptor line, counter-screen for TRPC4 allosteric potentiator project, confirmation (AID 449724;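 active means calcium signal rise more than 3 SD above the low-dose agonist control mean, in both duplicate plates and the primary screen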;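 further: HEK293 cells carrying mu-opioid receptor only with no TRPC4 channel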). The note with it: HEK293 mu-opioid receptor cells, Fluo-4 calcium flux, at 10 µM, compound added before EC20 DAMGO stimulus; hits give high values.

For part of these data: Measured potencies and affinities stand elsewhere. Activity calls are given as the source filed them.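 How the source made its calls, unless noted: active means signal rise over 3 SD above mean of control wells given weak agonist, in both repeats and first screen; inactive means the rest.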

Sequence of Short transient receptor potential channel 4 (Mus musculus) (Q9QUQ5 whole entry, looked up): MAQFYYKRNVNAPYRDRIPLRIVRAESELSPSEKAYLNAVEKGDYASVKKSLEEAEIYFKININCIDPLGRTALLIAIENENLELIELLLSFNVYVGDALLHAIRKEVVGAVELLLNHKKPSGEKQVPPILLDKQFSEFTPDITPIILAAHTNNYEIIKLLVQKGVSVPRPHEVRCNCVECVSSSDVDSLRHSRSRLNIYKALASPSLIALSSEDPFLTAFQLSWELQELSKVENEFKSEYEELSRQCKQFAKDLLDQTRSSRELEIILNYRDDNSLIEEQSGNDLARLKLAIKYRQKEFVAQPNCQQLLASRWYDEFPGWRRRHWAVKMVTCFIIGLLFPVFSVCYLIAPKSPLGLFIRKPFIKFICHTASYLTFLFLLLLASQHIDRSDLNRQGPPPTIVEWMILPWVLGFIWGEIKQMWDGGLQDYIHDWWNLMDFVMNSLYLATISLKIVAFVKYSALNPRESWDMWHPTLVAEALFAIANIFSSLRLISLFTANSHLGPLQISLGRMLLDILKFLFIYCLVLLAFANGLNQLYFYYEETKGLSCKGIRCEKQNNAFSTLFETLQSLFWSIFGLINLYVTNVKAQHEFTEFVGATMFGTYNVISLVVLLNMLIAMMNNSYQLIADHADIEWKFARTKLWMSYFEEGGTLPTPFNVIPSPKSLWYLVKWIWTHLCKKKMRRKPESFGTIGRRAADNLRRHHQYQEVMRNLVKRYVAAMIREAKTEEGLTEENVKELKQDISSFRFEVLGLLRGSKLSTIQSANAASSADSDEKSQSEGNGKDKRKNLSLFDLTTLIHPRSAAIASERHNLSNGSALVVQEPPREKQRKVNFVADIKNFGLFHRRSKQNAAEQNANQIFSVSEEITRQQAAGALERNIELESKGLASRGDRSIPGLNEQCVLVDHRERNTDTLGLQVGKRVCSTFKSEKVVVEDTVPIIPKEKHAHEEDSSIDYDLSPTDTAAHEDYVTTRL
Sequence of Short transient receptor potential channel 6 (Mus musculus) (Q61143 whole entry, looked up): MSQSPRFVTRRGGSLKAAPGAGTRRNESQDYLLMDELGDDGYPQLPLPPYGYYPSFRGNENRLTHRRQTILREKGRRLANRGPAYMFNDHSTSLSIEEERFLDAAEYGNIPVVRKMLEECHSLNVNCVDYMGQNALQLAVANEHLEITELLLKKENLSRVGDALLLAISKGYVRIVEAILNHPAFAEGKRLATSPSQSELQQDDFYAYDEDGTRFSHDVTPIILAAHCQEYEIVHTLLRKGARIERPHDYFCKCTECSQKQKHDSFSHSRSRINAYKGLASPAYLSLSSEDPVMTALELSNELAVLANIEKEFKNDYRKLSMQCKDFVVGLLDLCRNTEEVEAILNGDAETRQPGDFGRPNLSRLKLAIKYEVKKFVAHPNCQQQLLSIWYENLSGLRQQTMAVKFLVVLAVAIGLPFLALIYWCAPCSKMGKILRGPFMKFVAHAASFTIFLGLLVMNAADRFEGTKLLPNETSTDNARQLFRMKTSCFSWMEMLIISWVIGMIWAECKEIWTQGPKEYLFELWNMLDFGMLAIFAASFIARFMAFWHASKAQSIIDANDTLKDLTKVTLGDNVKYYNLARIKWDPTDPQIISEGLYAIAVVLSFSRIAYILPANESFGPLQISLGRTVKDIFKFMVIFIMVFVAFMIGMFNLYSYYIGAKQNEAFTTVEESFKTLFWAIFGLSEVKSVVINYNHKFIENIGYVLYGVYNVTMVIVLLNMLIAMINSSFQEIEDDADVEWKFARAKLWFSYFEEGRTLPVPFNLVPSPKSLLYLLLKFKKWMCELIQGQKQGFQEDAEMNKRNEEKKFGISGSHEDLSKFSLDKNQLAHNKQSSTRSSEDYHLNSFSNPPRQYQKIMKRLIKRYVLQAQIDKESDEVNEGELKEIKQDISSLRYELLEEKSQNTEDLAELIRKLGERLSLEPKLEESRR

In the case of `c1ccc(Cn2nnnc2C(c2cccnc2)N2CCN(C3CCCCC3)CC2)cc1` (stereo not given), the activation in test [1] is 115% (active); in [10], 47.5% (active); in [12], 32.6% (active). The outcome in [2], in [3], in [4], in test [5], in [6] and in test [7] was inactive. Further, the outcome in [8], in [9], in test [11], in [13], in [14] and in test [15] was inactive. In addition, the outcome in [16] was inactive.

For the compound `COc1ccc2c(Cl)c(-c3nnc4n3CCCCC4)sc2c1`, the activation is 117% (active) in [1] and 52% (active) in test [10]. Besides, the result in [2], in test [3], in [4], in test [5], in [6] and in test [7] was inactive. The outcome in test [8], in test [9], in test [11], in test [12], in test [13] and in test [14] was inactive. For the same compound, the result in test [15] and in test [16] was inactive.

As for `CCN1CCN(c2ccc(S(=O)(=O)N3CCOCC3)cc2NC(=O)c2ccccc2SC)CC1`, the activation is 316% (active) in [1], 110% (active) in test [2] and 81.4% (active) in test [12]. Further, the outcome in test [3], in test [4], in [5], in test [6], in [7] and in test [8] was inactive. For the same compound, the outcome in test [9], in test [10], in [11], in test [13], in [14] and in test [15] was inactive. In test [16], the outcome was inactive.

For the compound `COc1ccc(C(CNc2ncnc3sc(C)c(C)c23)N(C)C)cc1` (stereo not given), the activation in [1] is 227% (active); in [2], 113% (active). Besides, the result in test [3], in test [4], in [5], in test [6], in test [7] and in [8] was inactive. Besides, the call in test [9], in test [10], in [11], in [12], in test [13] and in test [14] was inactive. Further, the outcome in test [15] and in test [16] was inactive.

With `COc1ccc(C(CNC(=O)/C=C/c2c(Cl)nc3ccccn23)N(C)C)cc1` (stereo not given), the activation in test [1] is 268% (active); in test [2], 153% (active); in test [10], 41% (active); in [12], 7.37% (active). Also, the outcome in [3], in [4], in [5], in test [6], in test [7] and in [8] was inactive. Besides, the outcome in test [9], in test [11], in test [13], in test [14], in [15] and in test [16] was inactive.

Consider `CCN1CCN(c2ccc(S(=O)(=O)N3CCOCC3)cc2NC(=O)c2ccccc2OC(F)F)CC1`, for which the activation in test [1] is 204% (active); in test [2], 136% (active); in test [12], 77.8% (active). The result in test [3], in [4], in [5], in test [6], in test [7] and in [8] was inactive. Also, the compound was classed as inactive in [9], in [10], in test [11], in [13], in [14] and in test [15]. In test [16], the outcome was inactive.

Consider `COc1ccc(C(CNCC(O)COc2c(C)ccc(C)c2C)N(C)C)cc1` (stereo not given), for which the outcome in [1], in test [2], in test [3], in [4], in test [5] and in [6] was inactive. Moreover, the outcome in test [7], in [8], in [9], in test [11], in [12] and in test [13] was inactive. The result in test [14], in test [15] and in [16] was inactive. Moreover, the activation in [10] was 79% (active).

With `Cc1ccccc1Cn1c(CN2CCc3ccccc3C2)nc2c1c(=O)n(C)c(=O)n2C`, the activation in test [1] was 163% (active); in test [10], 71% (active). The outcome in test [2], in [5], in [6], in test [7], in test [8] and in [9] was inactive. The result in test [11], in test [12], in test [13], in test [15] and in test [16] was inactive. In addition, the potentiation in test [3] is 6% (active); in [4], 46% (active); in test [14] it was 88.5% (active).

On to `Cc1sc2ncnc(NCC(c3ccco3)N3CCCC3)c2c1C` (stereo not given), for which the activation is 143% (active) in test [1], 178% (active) in test [2] and 78.8% (active) in [12]. The outcome in test [3], in test [4], in test [5], in test [6], in test [7] and in [8] was inactive. The call in test [9], in test [10], in test [11], in test [13], in [14] and in test [15] was inactive. Also, the outcome in [16] was inactive.

In the case of `CC(=O)n1cc([C@H]2C=C(C(=O)NCc3ccccc3)O[C@@H](OCc3ccc(CO)cc3)C2)c2ccccc21`, the result in test [1], in test [2], in test [3], in test [4], in [5] and in test [6] was inactive. Besides, the result in test [7], in test [8], in test [9], in test [10], in test [11] and in test [12] was inactive. For the same compound, the result in test [13], in [14], in test [15] and in test [16] was inactive.

In the case of `CN(C)C(CNC(=O)NC1CCCCC1)c1cccnc1` (stereo not given), the activation is 79% (active) in test [1], 98% (active) in test [2] and 29.5% (active) in test [10]. Also, the result in test [3], in test [4], in test [5], in test [6], in [7] and in test [8] was inactive. Further, the result in test [9], in test [11], in [12], in [13], in test [14] and in [15] was inactive. Moreover, in [16], the result was inactive.

Take `CCC(=O)N1CCc2cc(Br)cc(S(=O)(=O)NCCCN(C)Cc3ccccc3)c21`: the activation is 116% (active) in [1], 65% (active) in test [2], 55% (active) in test [10] and 33.1% (active) in test [12]. The outcome in test [3], in test [4], in test [5], in [6], in test [7] and in [8] was inactive. For the same compound, the result in test [9], in test [11], in test [13], in [15] and in test [16] was inactive. In [14], the potentiation was 26.2% (active).

`CC(Nc1nc(N2CCNCC2)nc2ccccc12)c1ccccc1` (stereo not given): the outcome in test [1], in test [2], in [3], in test [4], in test [5] and in test [6] was inactive. Besides, the outcome in test [7], in [8], in test [9], in test [10], in test [11] and in test [13] was inactive. Also, the outcome in [14], in [15] and in test [16] was inactive. The activation in [12] is 16.7% (active).

Consider `CC(=O)c1c(C)nn(CC(=O)NC2CCCN(Cc3ccc(CC(C)C)cc3)C2)c1C` (stereo not given), for which the activation in test [1] is 122% (active); in test [10] it was 34.5% (active); in test [12] it was 50.2% (active). The outcome in test [2], in test [3], in [4], in test [5], in test [6] and in test [7] was inactive. Moreover, the result in test [8], in [9], in [11], in [13], in test [14] and in test [15] was inactive. The result in test [16] was inactive.

Consider `Clc1cccc(OCCN2CCNCC2)c1`, for which the activation was 66% (active) in [1], 54% (active) in test [2] and 31.1% (active) in [12]. The result in test [3], in [4], in test [5], in test [6], in test [7] and in test [8] was inactive. Moreover, the compound was classed as inactive in test [9], in test [10], in test [11], in test [13], in test [14] and in test [15]. The result in [16] was inactive.
